Test results: PubChem BioAssay
The list shows a part of the results. Values without a mark were called inactive. Active and inactive are the calls of the source.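 How the source made its calls, unless noted: active means mean inhibition above about 50% in the one-dose retest (limit read from the data); inactive means the rest.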

Target: Sentrin-specific protease 7 (Homo sapiens) (UniProt Q9BQF6)
Test: human SENP7 peptidase blockers, hit retest – biochemical, luminescence, single concentration, confirmation (AID 488917)
Details: recombinant SENP7, Z-RLRGG-aminoluciferin luminescence, 40 min; at 12.5 µM; hits give high values

Sequence of Sentrin-specific protease 7 (Homo sapiens) (Q9BQF6 706-1050 limits assumed): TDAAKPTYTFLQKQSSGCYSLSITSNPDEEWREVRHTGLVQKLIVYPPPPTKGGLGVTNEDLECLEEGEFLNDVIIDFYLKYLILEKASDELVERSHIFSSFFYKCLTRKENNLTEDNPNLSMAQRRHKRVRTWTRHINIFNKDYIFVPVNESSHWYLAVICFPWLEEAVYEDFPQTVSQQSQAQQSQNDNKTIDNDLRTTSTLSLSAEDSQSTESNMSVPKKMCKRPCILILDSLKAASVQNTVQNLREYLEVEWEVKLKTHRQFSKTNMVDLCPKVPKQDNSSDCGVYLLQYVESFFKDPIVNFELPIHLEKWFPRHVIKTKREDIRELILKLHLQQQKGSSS

SMILES	inhibition
O=C(c1ccc(F)cc1)n1c(=S)nc2ccccn21	50.1% (active)
COc1ccc(C(=O)/C=C/Nc2ccccn2)cc1	102% (active)
C=CCn1c(C)cc(C2=NNC(=NCC)SC2)c1C	8%

Target: Caspase-3 (Homo sapiens) (UniProt P42574)
Sequence (P42574 28-227 limits assumed): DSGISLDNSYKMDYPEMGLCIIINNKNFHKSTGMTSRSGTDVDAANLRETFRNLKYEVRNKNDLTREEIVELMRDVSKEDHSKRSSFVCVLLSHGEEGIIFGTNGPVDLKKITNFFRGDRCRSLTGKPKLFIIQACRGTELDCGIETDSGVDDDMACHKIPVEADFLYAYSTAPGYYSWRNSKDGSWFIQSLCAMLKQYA
Test: human caspase-3 activity blockade, out-of-family – biochemical, single concentration, selectivity assay for SENP inhibitor project, confirmation (AID 488918;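 active means mean inhibition above about 50%, limit read from the data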;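 further: plate controls were enzyme with DMSO for no effect and wells without caspase-3 for full effect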)
Details: purified caspase-3, Z-DEVD-aminoluciferin luminescence, 60 min; at 12.5 µM; hits give high values

SMILES	inhibition
O=C(c1ccc(F)cc1)n1c(=S)nc2ccccn21	19.5%
COc1ccc(C(=O)/C=C/Nc2ccccn2)cc1	97% (active)
C=CCn1c(C)cc(C2=NNC(=NCC)SC2)c1C	1.7%

Test system: not listed separately
Test: Ultra-Glo luciferase signal interference – biochemical, single concentration, SENP8 reaction pre-completed, artefact control for SENP inhibitor project, confirmation (AID 488919;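 active means mean inhibition above about 50% when retested at one dose, limit read from the data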;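 further: plate controls were DMSO wells with completed reaction for no effect and substrate without enzyme for full effect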)
Details: Pre-incubated SENP8/Z-RLRGG-aminoluciferin, luciferase luminescence interference; at 12.5 µM; hits give high values

SMILES	inhibition
O=C(c1ccc(F)cc1)n1c(=S)nc2ccccn21	-9.8%
COc1ccc(C(=O)/C=C/Nc2ccccn2)cc1	96.4% (active)
C=CCn1c(C)cc(C2=NNC(=NCC)SC2)c1C	-1%

Test system: not listed separately
Test: HIF-2a driven luciferase blockers, single dose – luminescence, 786-0 RCC cells, confirmation (AID 651580;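 active means mean inhibition across four replicates of at least 40 percent at the single tested concentration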)
Details: HIF-2a luciferase reporter luminescence, overnight, at 18.8 µM, hits give high values

SMILES	inhibition
COc1ccc(C(=O)/C=C/Nc2ccccn2)cc1	80.7% (active)
C=CCn1c(C)cc(C2=NNC(=NCC)SC2)c1C	98.7% (active)
O=C(CN1C(=O)c2ccccc2S1(=O)=O)N1CCc2ccccc21	94.3% (active)
